# Assay outcomes from PubChem BioAssay.
# The entries come from a sample that favours hits as a whole.
# HIV RNase H inh-1: HIV-1 RT RNase H inhibitors, primary screen, biochemical, fluorescence; RT-RNase H RNA/DNA duplex cleavage; 1.9% of 65,000 active; Gag-Pol polyprotein (Human immunodeficiency virus type 1 group M subtype B (isolate …; AID 565, 2006; inhibition, % at 10 µM; in the data active = inhibition above about 50%
# RmlCD inh mix: RmlC and RmlD coupled enzyme inhibitors, primary screen, biochemical, 384-well, compound mixtures, retest; RmlC/RmlD coupled enzyme inhibition, 384-well mixture HTS; inhibition, % at 5.5 µM; 0.39% of 110,000 active; AID 1532, 2009; in the data active = inhibition above about 30%, passing the limit was not always enough; inconclusive = no clear call, values can overlap the other calls
# HIV RNase H inh-2: HIV-1 RT RNase H inhibitors, retest, confirmation, biochemical | shares compounds with HIV RNase H inh-1 | Recombinant RT RNase H, fluorescent RNA/DNA duplex cleavage | inhibition, % at 10 µM | 39% of 1,000 active; in the data active = inhibition above about 48%; inconclusive = no clear call, values can overlap the other calls
# Starred values were filed as active, the others as inactive; ? = inconclusive; / = not tested or not shown.
SMILES,HIV RNase H inh-1,RmlCD inh mix,HIV RNase H inh-2
Cc1cc(C)nc(SCC(=O)NC2=NC(=O)C(C)S2)n1 (stereo unspecified),28,7,/
Cc1cnn(Cc2ccccc2)c1N,-1,2,/
Cc1ccc(NC(=O)c2cc(-c3ccc(C)o3)nc3ccccc23)cc1,/,-11,/
N#CC1=C2SCC(O)(c3ccccc3)N2C(=O)CC1c1ccccc1 (stereo unspecified),-12,-15,/
CCOC(=O)c1c(NC(=O)CSc2nc3ccccc3o2)sc(C)c1C,/,9,/
Cc1ccc(-c2nc(CS(=O)CC(=O)NCCC(C)C)c(C)o2)cc1 (stereo unspecified),17,11,/
CCCCc1cc(=O)oc2c(CN3CCCC3)c(O)ccc12,3,?,/
CCn1c(SCC(=O)Nc2ccc3c(c2)c2ccccc2n3CC)nnc1-c1ccco1,100*,/,11
CCCN(CCC)S(=O)(=O)c1ccc(C(=O)Nc2nnc(-c3cccc(OC)c3)o2)cc1,68*,/,89*
COc1ccc(NC(=O)c2nc[nH]c2C(=O)Nc2ccccc2C)cc1,-76,-1,/
Cc1cc(C)nc(/N=C(\N)C2=C(O)CC(C)(C)CC2=O)n1,-16,-10,/
S=C(c1ccc(Cl)cc1)N1CCOCC1,90*,3,58*
Cc1ccc(-c2nnn(CC(=O)N3CCCCC3)n2)c(-n2cnnn2)c1,82*,5,13
CO/C([O-])=N/c1c[n+](-c2ccc(C)cc2)no1,3,-1,/
Cc1ccc(CNC(=O)CSc2nc(N3CCCCC3)nc(N3CCCCC3)n2)cc1,4,-11,/
C=CCOC(=O)C1=C(C)NC(SCC(=O)Nc2ccc(C)c(Cl)c2)=C(C#N)C1c1ccco1 (stereo unspecified),94*,17,85*
Cc1ccc(-c2nnn(CC(=O)Nc3ccc(S(=O)(=O)N4CCC(C)CC4)cc3)n2)cc1,40,5,/
Cc1cc(C)cc(NC(=O)NCc2nnc(SCc3ccccc3)n2C)c1,82*,-14,47
Cc1cc(C)n(CCc2nc3c4ccccc4n(CC(=O)Nc4ccc(Cl)cc4F)c(=O)n3n2)n1,-9,/,/
Cc1ccccc1N1C(=O)C(Cl)=C(N2CCCCCC2)C1=O,9,-1,/
Cc1c(C2N3CC4(C)CN2CC(C)(C3)C4=O)c2ccccc2n1C (stereo unspecified),-4,2,/
CCN1CCN(C(=S)c2ccc(OCC(=O)N3CCOCC3)cc2)CC1,/,-11,/
Cc1nn(-c2ccccc2)c2[nH]c(=O)c(CNc3ccc4c(c3)OCCO4)cc12,80*,4,11
COc1ccccc1-c1nnc2n1N=C(c1ccc(O)c(O)c1)CS2,94*,-12,58*
c1ccc(-c2cc(-c3nn4c(-c5ccco5)nnc4s3)c3ccccc3n2)cc1,75*,-4,26
SMILES,HIV RNase H inh-1,RmlCD inh mix,HIV RNase H inh-2
CCN(CC)c1ccc(C(=S)N2CCN(c3ccccc3)CC2)cc1,73*,4,26
C=CCSc1nc2c(c(=O)[nH]c(=O)n2C)n1C/C=C(/C)Cl,-16,-6,/
CCOC(=O)CSc1nc2ccccc2n1CC(=O)N(C(C)C)C(C)C,-76,3,/
CC(=O)c1cccc(NC(=O)c2cc(-c3ccc(C)cc3)on2)c1,52*,-14,57*
CCOC(=O)c1c(NC(=O)c2cc(C3CC3)on2)sc2c1CCCC2,84*,/,94*
COc1ccc(OC)c(C2CC(=O)N3CN(c4ccccc4F)CSC3=C2C#N)c1 (stereo unspecified),27,5,/
OCCn1c(CSc2nnc(-c3ccco3)n2-c2ccccc2)nc2ccc(Cl)cc21,80*,-3,1
c1ccc(-n2nnnc2NC2CCCCC2)cc1,/,3,/
O=C(SCC(O)C(O)CS)c1cccs1 (stereo unspecified),/,-6,/
COc1cccc2cc(C(C)=O)c(=O)oc12,-3,7,/
CCOCCCn1c(C)nc2c(c1=O)c1nc3ccccc3nc1n2CCC1=CCCCC1,-25,/,/
Cc1cc(-c2nn3c(-c4ccccc4)nnc3s2)c2ccccc2n1,82*,-10,63*
Cc1cc(C)nc(Nc2nc3ccccc3[nH]2)n1,10,0,/
COc1ccc(-c2ccc(-c3noc(-c4ccccc4F)n3)c(OC)n2)cc1,54*,-25,/
COc1ccc(Cn2nnnc2C(c2cc3cc(C)ccc3[nH]c2=O)N2CCOCC2)cc1 (stereo unspecified),-18,6,/
CCOc1ccc2ccccc2c1/C=N/n1cncn1,-11,-1,/
COC(C[C@@H]1O[C@@H]1[C@@H](O)COCc1ccccc1)OC,/,-16,/
COCCN1CSC(=S)N(Cc2ccco2)C1,63*,4,-8
